# Measured values from PubChem BioAssay AID2676 (National Center for Advancing Translational Sciences (NCATS), 2010).
# The campaign covered roughly 370,000 compounds. About 1,100 (0.3%) were called active. Another 1% or so got no clear call; they are omitted. The full list was thinned out, with actives kept by preference. A number with no mark means an inactive call. Calls follow the shape of the dose curve; as a rule, active = well fitted activation curve with a large enough effect; inconclusive = small, poorly fitted or top-dose-only effect; inactive = flat fitted curve, though single readings scatter.
# Target: Relaxin receptor 1 (Homo sapiens) (UniProt Q9HBX9)
# Experiment: qHTS Assay for Agonists of the Relaxin Receptor RXFP1; also: nearly all actives have a fitted effect of over 60% in size
# Conditions: HEK293T-RXFP1 cAMP TR-FRET, 30 min; series mostly up to 57.5 µM; activation: at the top concentration
# Text: NIH Chemical Genomics Center [NCGC] NIH Molecular Libraries Probe Production Centers Network [MLPCN] MLPCN Grant: R03 MH085705-01A1 Assay Submitter (PI): Alexander Agoulnik NCGC Assay Overview: The relaxin hormone is involved in the variety of biological functions in normal tissues and diseases. The role of relaxin is well-established in female reproduction and parturition, mammary gland and endometrial development, maintenance of myometrial quiescence during pregnancy. Relaxin signaling through its G protein-coupled receptor (GPCR) RXFP1 results in ECM remodeling through regulation of collagen deposition, cell invasiveness, proliferation and overall tissue homeostasis. […] Recombinant human relaxin (rhRlx) is currently being tested in clinical trials as a protective agent in congestive heart failure, in treating severe preeclampsia, and as an anti-fibrotic agent in systemic sclerosis. Upon relaxin binding RXFP1 activation leads to the activation of adenylate cyclase (AC) via Gs. cAMP will activate PKA, which phosphorylates many signaling proteins. Thus, detection of cAMP increase is an easy and reliable indication of relaxin receptor activation. To screen for agonists of the relaxin receptor, a HEK293T cell line stably transfected with RXFP1 was used. RXFP1 activation was assayed by changes in cAMP levels as detected with a time-resolved fluorescence energy transfer (TR-FRET) cAMP detection kit.
# NCGC Assay Protocol Summary: This is a cell-based assay for cAMP second messenger response to screen for agonists of the RXFP1 receptor. The assay was conducted in the presence of a PDE4 inhibitor (Ro 20174). The cells were lysed and the cAMP levels were measured with a TR-FRET cAMP kit. Presence of cAMP in the cell lysate disrupts binding between the cryptate-labeled anti-cAMP and d2-labeled cAMP pair, leading to a decrease in the TR-FRET signal. Data were normalized to the controls for basal activity (buffer only) and 100% activity (29 nM porcine relaxin). The EC50 values were determined from concentration-response data modeled with the standard Hill equation 1536-well assay protocol for the HEK293 RXFP1 cAMP assay: (1) Add 3 ul HEK293 RXFP1 cell culture. 2000 cells/well in DMEM/F12, 10% FBS, 1x Pen/Strep (dispensed offline with MultiDrop Combi). (2) Incubate 16-24 hr at 37C, 5% CO2. (3) Add 1 ul 400uM Ro20174 in DPBS, 0.05% BSA, 0.005% Tween 20. (3) Add 23 nl compounds in DMSO solution. Final concentration was 0.5 - 58 uM. (4) Incubate 30 min at 37C, 5% CO2. (5) Add 1 ul cAMP-d2 in lysis buffer (HTRF cAMP HiRange kit, CisBio). (6) Add 1 ul anti-cAMP antibody-cryptate in lysis buffer (HTRF cAMP HiRange kit, CisBio). (7) Incubate 30 min at room temperature. (6) Detect the assay plate in a ViewLux plate reader (PerkinElmer) with Ex=320 nm, Em1=615 nm and Em2=665 nm. Keywords: relaxin, RXFP1, RXFP2, G-protein coupled receptor, cAMP, agonist, high throughput screening, MLSMR, MLSCN, NIH Roadmap, qHTS and NCGC
# % is scaled to controls: 0 for no effect and ±100 for the full control effect; potency is read from the fitted curve at half-maximal effect.
# Sequence of Relaxin receptor 1 (Homo sapiens) (Q9HBX9 whole entry, looked up): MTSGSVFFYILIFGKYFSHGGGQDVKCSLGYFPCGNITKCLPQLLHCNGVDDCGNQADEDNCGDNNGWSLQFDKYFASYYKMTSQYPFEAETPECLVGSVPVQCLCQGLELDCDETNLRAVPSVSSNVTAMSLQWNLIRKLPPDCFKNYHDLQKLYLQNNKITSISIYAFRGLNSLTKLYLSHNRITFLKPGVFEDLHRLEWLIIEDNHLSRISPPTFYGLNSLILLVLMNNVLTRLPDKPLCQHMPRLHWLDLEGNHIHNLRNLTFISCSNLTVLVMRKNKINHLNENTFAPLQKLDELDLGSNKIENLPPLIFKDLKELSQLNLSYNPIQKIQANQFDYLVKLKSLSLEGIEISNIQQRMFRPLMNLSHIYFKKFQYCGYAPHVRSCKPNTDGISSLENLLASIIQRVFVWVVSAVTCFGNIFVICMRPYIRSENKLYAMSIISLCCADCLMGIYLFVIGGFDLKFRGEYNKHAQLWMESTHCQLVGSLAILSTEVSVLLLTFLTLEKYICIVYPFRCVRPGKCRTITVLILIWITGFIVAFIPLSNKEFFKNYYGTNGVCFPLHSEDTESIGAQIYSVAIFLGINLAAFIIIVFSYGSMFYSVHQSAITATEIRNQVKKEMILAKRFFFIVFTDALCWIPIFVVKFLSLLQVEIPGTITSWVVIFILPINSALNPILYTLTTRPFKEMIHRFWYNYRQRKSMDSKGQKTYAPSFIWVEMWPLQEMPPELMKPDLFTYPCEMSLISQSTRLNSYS
Compound,activation,Potency
COc1ccc(-c2cn3c(n2)sc2cc(C(=O)Nc4ccc(F)cc4)ccc23)cc1,6.49%,
CCCC(=O)Nc1ncnc2c1ncn2[C@@H]1O[C@@H]2OP(=O)(O)OC[C@H]2[C@H]1OC(=O)CCC,,0.631 µM (active)
CCOC(=O)c1sc(=NC(=O)c2ccc(Br)cc2)n(C)c1C,,17.8 µM (active)
C#CC(C)(C)NC(=O)CSc1nc2c(c(=O)n(C)c(=O)n2C)n1CCCC,5.88%,
O=C(CSCc1cnn(-c2ccccc2)c1-n1cccc1)NCc1ccc(Cl)cc1,0.103%,
CCC(C)c1ccc2oc(-c3ccc(NC(=O)c4cc5ccccc5o4)cc3)nc2c1 (stereo unspecified),13.4%,
Cc1cc(OCC(=O)NCC2(N(C)C)CCCCC2)cc(C)c1Cl,0.643%,
O=C(Nc1ccc2nc(SCC(=O)N3CCCc4ccccc43)sc2c1)c1ccc(Cl)cc1,-0.685%,
Cc1ccc(CNC(=O)CCc2c(C)nc3nc(CNC(=O)OC(C)(C)C)nn3c2C)cc1,0.404%,
COc1ccc(Br)cc1CNC(=O)c1cc(=O)[nH]c2ccc(S(=O)(=O)N3CCCC3)cc12,2.91%,
O=c1c2sccc2nc(SCc2cc(=O)n3ccccc3n2)n1-c1ccc(Br)cc1,3.4%,
COc1ccc(C(=O)COC(=O)c2nn(C)c(=O)c3ccccc23)c(OC)c1,2.52%,
CCC(C)Nc1oc(-c2ccc(COc3ccc(Cl)cc3)o2)nc1C#N (stereo unspecified),0.927%,
CCCSc1ncc(Cl)c(C(=O)Nc2c(C(=O)Nc3ccccc3)oc3ccccc23)n1,1.04%,
O=C(Nc1ccc(Br)cc1)c1ccc(Br)c(S(=O)(=O)NCc2ccccc2)c1,2.11%,
Cc1ccc(Cl)cc1N1CCN(S(=O)(=O)c2cc3[nH]c(=O)c(=O)[nH]c3cc2C)CC1,-0.379%,
CCc1ccc(NC(=O)CN2CCSc3ccc(S(=O)(=O)N4CCCC4)cc32)cc1,1.82%,
CCOc1ccc(S(=O)(=O)N(CC(=O)NCCSCc2ccc(C)cc2)c2ccccc2)cc1,0.384%,
CCCCC(=O)Nc1nnc(S(=O)(=O)N(C)Cc2ccco2)s1,0.754%,
CCOc1cccc2sc(N3CCN(C(=O)C4CC4)CC3)nc12,2.27%,
CCCn1c(NCc2ccccc2F)nc2ccccc21,1.98%,
O=C(Oc1ccccc1)Oc1ccc2c(c1)oc(=O)c1ccccc12,,7.94 µM (active)
CCCCNC(=O)CSc1nc2cc3c(cc2c(=O)n1CCCCCC(=O)NCc1ccc2c(c1)OCO2)OCO3,0.833%,
COc1cccc(Cn2c(CNS(=O)(=O)c3ccc(Cl)s3)nc3cccnc32)c1,1.25%,
CCOc1ccccc1C(=O)Nc1ccc2c(c1)N(C)C(=O)c1ccccc1S2,1.45%,
CCCC(=O)N1CCN(c2nc3c(OC)ccc(C)c3s2)CC1,-0.0199%,
